Most compounds without a hit are left out; they make up all but 19% or so of the library.
IL1B secr inh = inhibitors of inflammasome signaling (IL-1 beta secretion). THP-1 LPS/ATP IL-1B secretion, AlphaLISA, 16 h; active compounds read low. activity change, % at 57.5 µM. actives 4.7% (n = 360,000). AID 743279; in the data active = activity change below about -50%; inconclusive = mostly about -30% to -49%
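THP-1 cells pretreated 1 hr with compounds (up to 57.5 uM final), then stimulated with LPS (250 ng/mL final) plus ATP (1.25 mM final); secreted IL-1B measured by AlphaLISA after 16 hr, decreased signal indicating inhibition.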
HT1080 IDH1KD tx = kills HT-1080 cells with IDH1 knockdown; HT-1080 IDH1 knockdown viability, ATP luminescence, 48 h; Potency, µM (titrated, usually from 46.1 µM), without a hit: at the highest dose activity, negative = toxicity, usual class: cytotoxic; actives 2% (n = 360,000);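 also: potency is read from the fitted curve at half-maximal effect; 0% = DMSO wells and -100% = cell-free medium wells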
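Cytotoxicity counter-line: IDH1KD HT-1080, 48 h, CellTiter-Glo. Curves classed by r2, magnitude and activity.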
HT1080NT lethal = kills 2HG-producing HT-1080-NT fibrosarcoma cells | actives 1.6% (n = 360,000) | Potency, µM (series often up to 46.1 µM), for the others: at the top dose activity, negative = less viability, hits mostly cytotoxic | HT-1080-NT fibrosarcoma viability, CellTiter-Glo ATP luminescence, 48 h;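 also: NT is the 2HG producing partner of a matched IDH1 knockdown line; potency is read from the fitted curve at half-maximal effect; 0% = DMSO-treated cells and -100% = media-only wells without cells; nearly all actives have a fitted effect of over 55% in size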
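750 cells/well, RPMI + 5% FBS; 2 h settle, compound pin-transfer, 48 h at 37 degrees C. CellTiter-Glo 10 min RT, luminescence. Normalized to DMSO and media-only wells.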
DT40 TDP1 no CPT = qHTS for Inhibitors of human tyrosyl-DNA phosphodiesterase 1 (TDP1): qHTS in cells in absence of CPT | DT40 Tdp1-/- hTDP1 cells, no CPT, ATP luminescence, 48 h | Potency, µM (top dose mostly 46.2 µM), for inactives: at the highest dose activity change, negative = growth inhibition, most hits filed as inhibitors | actives 15% (n = 420,000) | AID 686978, 2013; also: potency is read from the fitted curve at half-maximal effect; nearly all actives have a fitted effect of over 55% in size
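Growth kinetics read by CellTiter-Glo luminescence after ≥48 hr at 37 °C. Cells: DT40 Tdp1-/- stably carrying human TDP1, 400 per well, compound exposure in the absence of CPT (DMSO vehicle).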
DT40 TDP1 CPT = DT40-hTDP1 cell growth loss with CPT; actives 12% (n = 420,000); chicken DT40 Tdp1-/-;hTDP1 cells + 20 nM CPT, ATP luminescence, 48 h; AID 686979; Potency, µM (highest dose often 46.2 µM), inactives show top-dose activity change, negative = growth inhibition, most hits filed as inhibitors; also: potency is read from the fitted curve at half-maximal effect; nearly all actives have a fitted effect of over 55% in size
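Cell growth measured by CellTiter-Glo luminescence after a minimum 48 h, 37 C compound exposure with 20 nM CPT in Tdp1-knockout DT40 cells stably expressing hTDP1, seeded 400/well; qHTS titration format.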
Active calls of the source: *; [ ] = another dose, or the depositor's remark. Unless noted, calls follow the shape of the dose curve; as a rule, active = well fitted curve in the direction sought with a large enough effect; inconclusive = small, poorly fitted or top-dose-only effect, or another doubt; inactive = no such curve, though single readings can be large; an effect the other way counts as inactive or inconclusive. Unless noted, % is scaled to controls: 0 for no effect and ±100 for the full control effect.

`COC(=O)c1ccccc1NC(=O)Cn1cnc2ccc(S(=O)(=O)N3CCC(C)CC3)cc2c1=O` gave IL1B secr inh 9, HT1080 IDH1KD tx -13%, HT1080NT lethal 4%, DT40 TDP1 no CPT -3% and DT40 TDP1 CPT 5%.
Screening Cc1cc(C(=O)Nc2cccc(-c3nc(CNC(=O)c4sc(C)nc4C)c(C)o3)c2)c(C)o1 returned DT40 TDP1 no CPT 21µM* and DT40 TDP1 CPT 7%[9.04 µM].
Screening CNc1c(Cl)cc(/C=C2\C=Cc3ccccc32)cc1Cl returned DT40 TDP1 no CPT -12% and DT40 TDP1 CPT -24%.
Cc1ccccc1CC1(CO)CCCN(C(=O)CCCN2CCCCC2=O)C1 (centres undefined) was read as IL1B secr inh 39, HT1080 IDH1KD tx 16%, HT1080NT lethal 15%, DT40 TDP1 no CPT -15% and DT40 TDP1 CPT -15%.
CCCCc1oc2ccc(NS(C)(=O)=O)cc2c1C(=O)c1ccc(OCCCN(CCCC)CCCC)cc1 was read as DT40 TDP1 no CPT 6µM* and DT40 TDP1 CPT 4.7µM*.
Screening CCn1c(SCC(=O)c2ccccc2)nc2sc3c(c2c1=O)CCN(C)C3 returned IL1B secr inh -3, HT1080 IDH1KD tx -1%, HT1080NT lethal -12%, DT40 TDP1 no CPT 21µM* and DT40 TDP1 CPT 23µM*.
`Cc1ccc(C2=NN(S(C)(=O)=O)C(c3ccc4c(c3)OCO4)C2)cc1` (centres undefined) gave IL1B secr inh 10, HT1080 IDH1KD tx 2%, HT1080NT lethal 2%, DT40 TDP1 no CPT 13µM* and DT40 TDP1 CPT 21µM*.
`c1ccc(CC(Nc2ccccn2)c2ccccc2)cc1` (centres undefined) gave IL1B secr inh 5, HT1080 IDH1KD tx -12%, HT1080NT lethal -8%, DT40 TDP1 no CPT -20% and DT40 TDP1 CPT 3%.
`Cc1ccc(C(=O)N2CCN(c3cc4c(cc3[N+](=O)[O-])n(C)c(=O)n4C)CC2)cc1` gave IL1B secr inh -4, HT1080 IDH1KD tx -2%, HT1080NT lethal -10%, DT40 TDP1 no CPT inconclusive and DT40 TDP1 CPT inconclusive.
For CC(C)COc1ccc(C(=O)OCC(=O)N(C)CC(=O)Nc2ccc(F)cc2)cc1 the results were IL1B secr inh 8, HT1080 IDH1KD tx inconclusive, HT1080NT lethal inconclusive, DT40 TDP1 no CPT -19% and DT40 TDP1 CPT -24%.
Cc1ccc(C)c(NC(=O)c2nc(S(=O)(=O)Cc3ccc(F)cc3)ncc2Cl)c1 was read as DT40 TDP1 no CPT 2.1µM* and DT40 TDP1 CPT 1.5µM*.
`CC(=O)C1CCC2C3CC=C4CC(SC(=N)N)CCC4(C)C3CCC12C` (centres undefined) gave IL1B secr inh -103*, HT1080 IDH1KD tx inconclusive, HT1080NT lethal inconclusive, DT40 TDP1 no CPT 8.2µM* and DT40 TDP1 CPT 13µM*.
`CN(C)CCCNC(=O)C(=O)NCC(c1ccc2c(c1)OCO2)N1CCOCC1` (centres undefined) gave DT40 TDP1 no CPT -21% and DT40 TDP1 CPT 6%.
`COC(=O)c1cccc(NC(=O)CCNC(=O)c2ccc([N+](=O)[O-])cc2)c1` gave IL1B secr inh -3, HT1080 IDH1KD tx 1%, HT1080NT lethal 5%, DT40 TDP1 no CPT -10% and DT40 TDP1 CPT -2%.
Cc1c(C(=O)NCc2cccnc2)sc2nc(-c3ccc(F)cc3)cn12 was read as IL1B secr inh -3, HT1080 IDH1KD tx 0%, HT1080NT lethal -1%, DT40 TDP1 no CPT 13µM* and DT40 TDP1 CPT inconclusive.
For O=C(c1ccco1)N1CCN(C(c2cccs2)c2sc3ncnn3c2O)CC1 (centres undefined) the results were IL1B secr inh 6, HT1080 IDH1KD tx 14%, HT1080NT lethal 2%, DT40 TDP1 no CPT 4% and DT40 TDP1 CPT 4%.
Screening CCOc1ccc(-n2c(N)c(C(=O)NCc3ccco3)c3nc4ccccc4nc32)cc1 returned IL1B secr inh -96*, HT1080 IDH1KD tx inconclusive, HT1080NT lethal inconclusive, DT40 TDP1 no CPT 18µM* and DT40 TDP1 CPT 21µM*.
For O=C(COc1ccc(C(=S)N2CCOCC2)cc1)N1CCOCC1 the results were IL1B secr inh 17, HT1080 IDH1KD tx -5%, HT1080NT lethal -8%, DT40 TDP1 no CPT 4% and DT40 TDP1 CPT 1%.
Screening CC(C)C(=O)NC(Nc1cc(C(F)(F)F)ccc1Cl)C(Cl)(Cl)Cl (centres undefined) returned IL1B secr inh 23, HT1080 IDH1KD tx -7%, HT1080NT lethal -16%, DT40 TDP1 no CPT 26µM* and DT40 TDP1 CPT inconclusive.
For CN1OC[C@@H]2CN(Cc3ccccc3)[C@H](c3cccc(-c4ccc(C#N)cc4)c3)C[C@@H]21 the results were IL1B secr inh inconclusive, HT1080 IDH1KD tx inconclusive, HT1080NT lethal -18%, DT40 TDP1 no CPT inconclusive and DT40 TDP1 CPT inconclusive.
OCC(O)CS (centres undefined) was read as DT40 TDP1 no CPT 3% and DT40 TDP1 CPT -17%.
O=C(O)c1cc2cc(Cc3cccnc3)ccc2o1 was read as DT40 TDP1 no CPT -2% and DT40 TDP1 CPT -3%.
Screening Cc1sc2ncnc(N3CCC(C(=O)Nc4nc(-c5cccs5)cs4)CC3)c2c1C returned IL1B secr inh 29, HT1080 IDH1KD tx 2%, HT1080NT lethal 0%, DT40 TDP1 no CPT 8.2µM* and DT40 TDP1 CPT 10µM*.
Cc1ccc(NC(=O)Cc2ccc(-n3c(C)nc4cccnc43)cc2)cc1C was read as DT40 TDP1 no CPT 18µM* and DT40 TDP1 CPT 12µM*.
For CCCn1ncc(/C=N/O)c1C the results were IL1B secr inh 21, HT1080 IDH1KD tx -1%, HT1080NT lethal -1%, DT40 TDP1 no CPT inconclusive and DT40 TDP1 CPT inconclusive.

High-throughput results (PubChem BioAssay)
